BAZ2B inh = blocks human BAZ2B | Q9UIF8 | AlphaScreen BAZ2B-H3K14Ac peptide displacement | Potency, µM (doses to about 114 µM), for the others: at the highest dose activity change, negative = inhibition, actives largely listed as inhibitors | 4.4% of 360,000 active; also: % is scaled to controls: 0 for no effect and ±100 for the full control effect; nearly all actives have a fitted effect of over 60% in size
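AlphaScreen luminescence quantifies BAZ2B engagement of H3K14Ac peptide; the protein and biotinylated peptide are both at 50 nM final, buffer PBS pH 7.4 with 0.01% Tween-20, all steps at room temperature.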
HP1b binding inh = inhibitors of HP1-beta chromodomain binding to methylated histone tails | P83916 | AlphaScreen HP1-beta / biotin-H3K9me3 peptide binding | Potency, µM (titrated, usually from 114 µM), without a hit: top-dose activity change, negative = inhibition, most hits filed as inhibitors | 0.56% of 390,000 active; also: nearly all actives have a fitted effect of over 70% in size
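HP1-beta protein (50 nM final) preincubated 30 min at room temperature with biotinylated H3(1-18)K9me3 peptide (50 nM) in PBS pH 7.4, 0.01% Tween-20, then compound added for 30 min. AlphaScreen streptavidin donor/nickel chelate acceptor beads (10 ug/mL final), 30 min dark, luminescence read.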
JMJD2A Tudor = JMJD2A Tudor domain (human) inhibition. Potency, µM (doses to about 114 µM), for inactives: at the highest dose activity change, negative = inhibition, usual class: inhibitors. AlphaScreen JMJD2A-Tudor / H3K4me3 peptide binding. 4.4% of 390,000 active. AID 504339; also: % is scaled to controls: 0 for no effect and ±100 for the full control effect; nearly all actives have a fitted effect of over 50% in size
G9a inh = inhibitors of human histone lysine methyltransferase G9a | Q96KQ7 | G9a H3K9 monomethylation, AlphaScreen, 2 h | Potency, µM (top dose mostly 102 µM), without a hit: at the highest dose activity, negative = inhibition, most hits filed as inhibitors | 8.8% of 350,000 active | AID 504332; also: % is scaled to controls: 0 for no effect and ±100 for the full control effect; nearly all actives have a fitted effect of over 75% in size
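G9a (20 nM) was preincubated 15 min with compound, then reacted 2 h at room temperature with 500 nM biotin-H3K9 peptide and 20 µM SAM. Monomethyl-H3K9 detected by AlphaScreen using anti-H3K9me1 antibody.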
L3MBTL1 inh = inhibitors of human L3MBTL1. Q9Y468. AlphaScreen L3MBTL1–H3K9me1 peptide binding. Potency, µM (doses to about 57.1 µM), for inactives: at the top dose activity, negative = inhibition, most hits filed as inhibitors. 0.66% of 230,000 active; also: % is scaled to controls: 0 for no effect and ±100 for the full control effect; nearly all actives have a fitted effect of over 60% in size
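Read-out is AlphaScreen signal from streptavidin donor and nickel chelate acceptor beads (10 ug/mL final each) bridging L3MBTL1 (50 nM) and biotinylated K9-monomethylated H3(1-15) peptide (75 nM), after 30 min compound exposure at room temperature.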
Active calls of the source: *; ? = inconclusive; . = no result shown; ! = a repeat was not active; [ ] = another dose, or the depositor's remark. Shown are actives, neighbours in structure and some others; about 11% of the full set was active somewhere. Calls follow the shape of the dose curve; as a rule, active = well fitted inhibition curve with a large enough effect; inconclusive = small, poorly fitted or top-dose-only effect; inactive = no such curve, though single readings can be large or run the other way. Potency is read from the fitted curve at half-maximal effect.

SMILES	BAZ2B inh	HP1b binding inh	JMJD2A Tudor	G9a inh	L3MBTL1 inh
CC(=O)Nc1cccc(C(=O)OC(C)C(=O)Nc2ccc(S(=O)(=O)N3CCCC3)cc2)c1 (stereo not given)	11%	22%	-3%	50µM*	2%
COc1ccc2c(C)cc(SCC(=O)Nc3ncc(Cl)cc3Cl)nc2c1	-3%	26%	-6%	25µM*	-9%
COC1=C(OC)C(=O)c2ccccc2C1=O	.	.	.	20µM*!	.
CCN(CC)CCn1c2c(c(SCC(=O)Nc3cccc4ccccc34)nc1=O)CCCC2	9%	12%	-24%	13µM*	-6%
CCc1ccc(-n2c(SCC(=O)N3Cc4ccccc4CC3C(=O)O)nnc2-c2ccncc2)cc1 (stereo not given)	-1%	46%	?	.	3%
Cc1ccc(C)c(N2CCN(S(=O)(=O)c3ccc(F)c(C(=O)Nc4ccc(Cl)cc4Cl)c3)CC2)c1	1%	25%	-15%	5%[59 µM]	.
COc1cc(Nc2nc(-c3ccccc3)c3cc(C)ccc3n2)cc(OC)c1OC	?	-23%	?	40µM*	-24%
O=C(NC1CCN(Cc2cccc([N+](=O)[O-])c2)CC1)c1ccccc1	-18%	24%	-9%	?	.
CCN(CC)C(=O)C1=C(C)Nc2nc3ccccc3n2C1c1ccc(Cl)cc1 (stereo not given)	0%	42%	1%	6%[59 µM]	.
O=S(=O)(Nc1ncccn1)c1ccc(NS(=O)(=O)c2cc(Cl)ccc2Cl)cc1	-2%	28%	10%	?	.
Cc1cc(SCC(=O)c2cccc([N+](=O)[O-])c2)nc(=O)[nH]1	?	?	?	28µM*	.
COc1ccc(-c2[nH]ncc2CN2CCN(c3ccc(F)cc3)CC2)cc1	?	16%	-32%	50µM*	?
Cc1ccc(/C=C2\SC(=S)N(CCCC(=O)N3CCOCC3)C2=O)cc1	11µM*	?	20µM*	.	.
Cc1cc(C)n2c(Nc3cccc(C(F)(F)F)c3)c(-c3ccsc3)nc2n1	-2%	24%	2%	-8%[59 µM]	.
CSc1ncc(C(=O)NCc2ccc(Cl)cc2)c(C(F)(F)F)n1	6%	34%	9%	3%[59 µM]	.
O=C(c1ccncc1)N(c1ccc2oc3c(c2c1)CCCC3)S(=O)(=O)c1cccc([N+](=O)[O-])c1	?	-23%	?	3.5µM*	-7%
Cc1oc(-c2ccc(C(=O)N(C)Cc3ccccc3)cc2)nc1CN1CCc2ccccc21	25µM*	-22%[57 µM]	28µM*	?	.
[N-]=[N+]=CC(=O)CC(c1ccccc1)N1C(=O)c2ccccc2C1=O (stereo not given)	32µM*	17%	50µM*	?	?
CN(C(=O)COC(=O)c1cccnc1Cl)C1CCCCC1	.	23%	-2%	.	4%
OCCCNCc1ccc(N(c2ccccc2)c2ccccc2)cc1	56µM*	71µM*	40µM*	13µM*	.
CCOC(=O)[C@H]1[C@H]2COc3ccccc3[C@@H]2N2C(=O)CN(Cc3ccc(C)cc3)C(=O)[C@@]12C	.	28%	-15%	.	2%
CNCCCOc1ccc(C(C)(C)c2ccccc2)cc1	79µM*	.	.	7.9µM*	.
CCCC(=O)Nc1nc(-c2ccc(Cl)s2)cs1	2%	44%	-9%	15%	-14%
O=C(O)COc1ccccc1/C=N/NC(=O)CSc1nc2ccccc2s1	2%	31%	-6%	71µM*	.
COc1ccc(C(=O)N(Cc2ccccc2)Cc2ccccc2)cc1COc1ccc(NC(C)=O)cc1	.	.	-10%	.	.
C/C(=N\O)C(C)(C)Nc1ccc(Br)cc1	3%	36%	-22%	-44%	-3%
CCC(C)c1ccccc1NC(=O)COC(=O)c1ccc2c(c1)S(=O)(=O)c1ccccc1C2=O (stereo not given)	-38%	-9%	-30%	-12%[59 µM]	-18%
CN(C)c1ccc(C(=O)OCC(=O)NC2CCCCCC2)cc1	.	13%	-18%	-4%	6%
N#Cc1ccc(NC(=O)COC(=O)c2cccnc2Cl)cc1	.	21%	-10%	.	0%
COc1ccc2c(c1)c1c(c(=O)n(-c3cc(Cl)ccc3C)c(=O)n1CC(=O)N1CCCC1)n2C	-3%	47%	-2%	?	.

Screening data as filed in PubChem BioAssay.
